# Screens: PubChem BioAssay, NMMLSC
# Rows were chosen to be rich in hits. Some 0.93% of all compounds tested hit in one or more screens of this group.
# RPL19A TOR yeast = alters RPL19A-GFP fluorescence in TOR pathway yeast screen; S. cerevisiae RPL19A-GFP strain, flow cytometry, 3 h; active compounds read low; percent response vs DMSO, % at 10 µM; actives 0.3% (n = 330,000); AID 2025;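 active = percent response vs DMSO below 50%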;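 note: median channel GFP fluorescence of the barcoded RPL19A-GFP strain; ratio of sample median GFP to plate DMSO average so 100% = DMSO; lower means less RPL19A-GFP as with rapamycin TOR inhibition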
# CIT2-GFP yeast = yeast TOR pathway CIT2-GFP modulation. S. cerevisiae CIT2-GFP strain, flow cytometry, 3 h; 100 means same as DMSO wells. GFP response vs DMSO, % at 10 µM. actives 0.065% (n = 320,000). AID 2029;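 active = GFP response relative to DMSO above a set limit, near the screen mean plus 3 SD, cut at about 150% in these data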;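 note: ratio of well median GFP fluorescence to mean of DMSO wells on the plate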
# LAP4-GFP MLPCN = alters LAP4-GFP fluorescence in TOR pathway yeast screen; S. cerevisiae LAP4-GFP multiplex, flow cytometry GFP, 3 h; median GFP as percent of DMSO wells; GFP response vs DMSO, % at 10 µM; actives 0.34% (n = 320,000); AID 2023;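 active = GFP response vs DMSO above a set limit, about the screen mean plus 3 SD, cut at about 150% in these data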
# AGP1-GFP MLPCN = modulators of TOR pathway AGP1-GFP in S. cerevisiae; S. cerevisiae AGP1-GFP multiplex flow cytometry, 3 h; GFP as percent of DMSO wells; GFP response vs DMSO, % at 10 µM; AID 2066; actives 0.02% (n = 320,000);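 active = GFP response relative to DMSO above a set limit, near screen average plus 3 SD, cut at about 150% in these data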;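 note: median GFP channel fluorescence of the gated AGP1 strain per well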
# MEP2-GFP yeast = yeast TOR pathway MEP2-GFP modulation; S. cerevisiae MEP2-GFP strain, flow cytometry GFP, 3 h; 100% = DMSO control level; GFP response vs DMSO, % at 10 µM; actives 0.51% (n = 330,000); AID 2016;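 active = GFP response versus DMSO above a set limit, roughly screen mean plus 3 SD, cut at about 180% in these data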;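 note: median GFP fluorescence of the barcode-gated MEP2-GFP cells per well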
# LAP4-GFP pick2 = yeast LAP4-GFP modulation, second cherry pick; AID 2621; shares compounds with LAP4-GFP MLPCN; S. cerevisiae LAP4-GFP strain, flow cytometry GFP, 3 h; actives 20% (n = 590); GFP response vs DMSO, % at 10 µM;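 active = GFP signal as percent of the solvent control above about 150%, meaning raised reporter expression, limit read from the data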;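 note: ratio of well median GFP fluorescence to plate DMSO mean so 100% = DMSO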
# MEP2 cherry2 = yeast MEP2-GFP modulation, second cherry pick; shares compounds with LAP4-GFP MLPCN; S. cerevisiae MEP2-GFP strain, flow cytometry GFP, 3 h; GFP response vs DMSO, % at 10 µM; actives 10% (n = 590); AID 2622;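 active = GFP signal above 150% of the solvent control wells, that is a rise of more than half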;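 note: median channel GFP fluorescence of all gated yeast cells per well; ratio of median GFP to plate DMSO average so 100% = DMSO level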
# RPL19A-GFP pick2 = reconfirmed modulator of RPL19A-GFP TOR reporter in yeast | shares compounds with LAP4-GFP MLPCN | S. cerevisiae RPL19A-GFP strain, flow cytometry GFP, 3 h; active compounds read low; 100% means same as DMSO wells | GFP response vs DMSO, % at 10 µM | actives 3% (n = 590) | AID 2623;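 active = under 65% GFP response relative to DMSO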;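 note: median GFP channel fluorescence per well over the all cells gate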
# CIT2-GFP pick2 = yeast CIT2-GFP TOR reporter modulation, second cherry pick; GFP response vs DMSO, % at 10 µM; S. cerevisiae CIT2-GFP strain, flow cytometry GFP, 3 h; DMSO control wells read 100%; shares compounds with LAP4-GFP MLPCN; actives 8% (n = 590);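 active = GFP response vs DMSO above about 150%, limit read from the data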;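 note: median green fluorescence per well over all gated yeast cells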
# AGP1-GFP pick2 = reconfirmed modulator of AGP1-GFP TOR reporter in yeast. shares compounds with LAP4-GFP MLPCN. S. cerevisiae AGP1-GFP strain, flow cytometry GFP, 3 h. percent response vs DMSO, % at 10 µM. 590 tested, under 10 active. AID 2643;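 active = over 150 percent of DMSO response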;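 note: median GFP channel fluorescence over all cells without mother daughter split; sample median GFP divided by mean DMSO control so 100% equals DMSO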
# s288c autofluor = yeast s288c autofluorescence artifact, counter-screen; shares compounds with LAP4-GFP MLPCN; S. cerevisiae s288c, 520 nm autofluorescence, flow cytometry, 3 h; active compounds read high; zero means same as solvent-only cells; fluorescence change (kMESF span) at 33 µM; 610 tested, under 10 active;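 active = fluorescence span over the dose series, or activity score, above about 33, limit read from the data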
# s288c autofl DR = TOR screen hit shows autofluorescence in yeast s288c; shares compounds with LAP4-GFP MLPCN; S. cerevisiae s288c parental, compound autofluorescence, flow cytometry, 3 h; fluorescence change (span) at 33 µM; 110 tested, under 10 active; AID 488829;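 active = fluorescence change span, or the activity score built from it, above 25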
# TORC1 bypass gr = stops wildtype yeast growth while TORC1 bypass cells still grow; shares compounds with LAP4-GFP MLPCN; S. cerevisiae BY4741 spot growth rating, 48-72 h; active compounds read low; growth rating (0-3) at 30 µM; 120 tested, under 10 active; AID 504456;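 active = growth rating at most 1 for wild type yeast while the TORC1 bypass strain still grows fully, rated 3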
# Starred values were filed as active, the others as inactive; . = not tested or not shown; + = active, no number; [ ] = another dose, or the depositor's remark.
SMILES,RPL19A TOR yeast,CIT2-GFP yeast,LAP4-GFP MLPCN,AGP1-GFP MLPCN,MEP2-GFP yeast,LAP4-GFP pick2,MEP2 cherry2,RPL19A-GFP pick2,CIT2-GFP pick2,AGP1-GFP pick2,s288c autofluor,others
COc1ccc2c(c1)S/C(=C\C(=O)c1ccncc1)N2C,56.4,67.7,106.3,56.4,103.0,97.2,113.5,61.6*,100.1,67.1,0.81,
O=C1/C(=C/c2ccc(F)c(F)c2)CSc2sccc21,98.3,93.0,110.7,106.7,96.0,.,.,.,.,.,.,
COc1cc(C)nc(NCc2ccccc2)n1,97.3,.,88.8,104.3,96.5,.,.,.,.,.,.,
COc1cccc(OC)c1OCCCCCCN1CCN(C)CC1,103.8,107.5,93.8,102.2,108.4,.,.,.,.,.,.,
O=C1ON=C(c2ccccc2)/C1=C/c1ccc(-c2ccccc2[N+](=O)[O-])o1,85.9,87.9,179.1*,86.1,91.4,150.3*,117.0,99.5,105.7,97.6,0.6,
O=C(NC1CCCCCC1)C(=O)NC1CC1,102.0,105.8,101.0,94.5,110.6,.,.,.,.,.,.,
Cc1ccc(N2CCN(S(=O)(=O)c3c(C)noc3C)CC2C)cc1 (stereo unspecified),97.7,92.7,103.1,97.3,91.8,.,.,.,.,.,.,
O=c1[nH]c(-c2ccc(Cl)cc2)cs1,63.0,84.5,119.7,80.7,93.6,104.2,111.8,98.9,101.5,105.5,0.1,
CC(=O)C(Cl)C(=O)Nc1ccccc1 (stereo unspecified),.,.,.,.,.,120.2,121.5,103.4,123.3,112.2,.,
Nc1nc(NCc2ccccc2)nc(Nc2ccc(F)cc2)c1[N+](=O)[O-],104.9,103.7,101.0,112.7,106.4,.,.,.,.,.,.,
CC(C)CC(=O)NC(=S)Nc1nc(-c2ccccc2)cs1,62.2,78.6,96.8,24.7,137.6,98.2,96.1,99.5,105.7,97.9,0,
COc1ccc2c(c1)c1nnc(SC)nc1n2C,54.2,73.2,103.5,60.1,101.0,101.9,106.5,53.4*,98.4,54.8,0.7,
CC1=NOC(=O)/C1=C\c1ccc(-c2cc(Cl)ccc2Cl)o1,89.2,110.6,167.4*,54.9,93.9,.,.,.,.,.,1.51,
Oc1ccc(Cl)cc1Cc1cc(Cl)ccc1O,96.6,85.9,102.6,92.2,102.2,.,.,.,.,.,.,
O=C(/C=C/c1ccc(F)cc1)NC(=S)Nc1ccccc1,101.3,91.6,91.7,91.5,108.7,.,.,.,.,.,.,
CS(=O)(=O)c1nc(-c2cccs2)cc(C(F)(F)F)n1,88.2,84.3,186.4*,124.0,162.3,.,.,.,.,.,0.61,
COc1ccc(C2C3=C(CC(C)(C)CC3=O)N(CC(=O)O)C3=C2C(=O)CC(C)(C)C3)cc1OC,96.4,110.7,94.5,105.2,100.9,.,.,.,.,.,.,
CCN(CC(=O)NC1CCS(=O)(=O)C1)S(=O)(=O)c1cc(Br)ccc1Br (stereo unspecified),98.2,96.9,98.4,106.8,96.0,.,.,.,.,.,.,
Cc1ccnc2c1ccc1c(C)ccnc12,93.8,85.2,166.1*,89.6,101.3,99.2,110.0,96.8,96.0,96.9,.,
Cc1cc(-c2cc(C(=O)Nc3ccccc3)on2)nc(NC2CCCC2)n1,107.0,88.8,116.0,90.6,98.6,109.6,103.2,105.9,100.7,97.5,.,
COc1cc(/C=C2\C(=O)ON=C2c2ccccc2)cc(OC)c1OC,77.6,76.3,142.7,74.8,90.3,195.2*,119.8,96.5,123.3,94.0,0,
O=c1c2cnn(-c3ccccc3)c2ncn1Cc1ccco1,63.9,52.0,120.7,77.2,98.6,129.8,99.8,99.0,98.4,93.1,0.1,
CCOc1ccc(Nc2nc(NC)nc(N)c2[N+](=O)[O-])cc1,.,.,.,.,.,.,.,.,.,.,.,s288c autofl DR=0.05;TORC1 bypass gr=3
CN(Cc1c(C(=O)N/N=C/c2cccc(F)c2)nnn1-c1nonc1N)c1ccccc1,96.7,97.3,96.1,99.9,100.4,.,.,.,.,.,.,
COc1cccc(-c2cc(Nc3cc(C)[nH]n3)nc(NCc3ccccc3)n2)c1,.,.,.,.,.,.,.,.,.,.,.,TORC1 bypass gr=3
SMILES,RPL19A TOR yeast,CIT2-GFP yeast,LAP4-GFP MLPCN,AGP1-GFP MLPCN,MEP2-GFP yeast,LAP4-GFP pick2,MEP2 cherry2,RPL19A-GFP pick2,CIT2-GFP pick2,AGP1-GFP pick2,s288c autofluor,others
O=C(CSc1ccc(F)cc1)Nc1cccc(S(=O)(=O)N2CCOCC2)c1,86.8,86.9,170.2*,112.2,102.2,102.2,97.8,100.0,107.1,96.6,.,
Cc1c(NC(=O)C(C)Sc2n[nH]c(N)n2)c(=O)n(-c2ccccc2)n1C (stereo unspecified),57.0,170.0*,195.9*,149.0,647.5*,97.1,104.8,100.9,108.6,102.2,.,
Cc1cccc(N=Nc2ccc(O)c3ncccc23)c1,99.3,99.1,165.4*[may fluoresce green],101.7,95.7,200.4*,129.3,104.0,130.7,108.0,1.6,
CC(=O)n1cc(C(C[N+](=O)[O-])SCCN)c2ccccc21 (stereo unspecified),93.0,76.3,226.5*,78.2,86.8,183.4*,164.2*,97.6,126.5,103.8,1.51,
C/C(=N\NC(=O)c1ccc(C(C)(C)C)cc1)c1ccccn1,.,.,.,.,.,.,.,.,.,.,.,s288c autofl DR=0.52;TORC1 bypass gr=3
O=[N+]([O-])c1cc(F)c2cccnc2c1O,93.1,102.9,184.6*,115.2,114.0,.,.,.,.,.,0.72,
CCn1c(=O)c(C(C)=O)c(O)c2ccccc21,91.5,58.3,173.6*,79.1,92.0,.,.,.,.,.,-1.71,
COc1cc(OC)cc(C(=O)NC(=S)NNC(=O)c2cnccn2)c1,106.2,100.9,94.0,101.0,100.9,.,.,.,.,.,.,
CC1(C)Cc2c(sc3nc(NCCN4CCOCC4)n4ncnc4c23)CO1,97.5,102.4,95.1,102.7,100.4,.,.,.,.,.,.,
